Test results as given in PubChem BioAssay (NCATS).
Inconclusive results are not listed. Active and inactive are the calls of the source. The call rests on the fitted dose curve; in most records, active means well fitted inhibition curve with a large enough effect; inconclusive means small, poorly fitted or top-dose-only effect; inactive means flat fitted curve, though single readings scatter.

Biological target: Calcium and integrin-binding protein 1 (Homo sapiens) (UniProt Q99828)
Assay: Primary qHTS for Identification of Calcium Integrin Binding Protein 1 (CIB1) Competitor (AID 1508620);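 further: GST tagged CIB1 binding a fluorescein labelled alphaIIb integrin peptide tracer; top concentration of the series differs between compounds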
Details: CIB1-GST / FITC-alphaIIb peptide fluorescence polarization; series mostly up to 57.7 µM
Excerpt: Assay Provider: Ulhas P. Naik, PhD Sidney Kimmel Medical College Thomas Jefferson University, Philadelphia, PA Primary function of platelets is to maintain hemostasis. At the site of vascular injury, platelets adhere to adhesive proteins such as collagen and von Willebrand factor. Adherent platelets are activated and generate soluble platelet agonists such as thrombin, ADP and thromboxane A2. Following exposure of circulating platelets to these agonists, results in platelet shape change, granule secretion and activation of platelet integrin alphaIIb-beta3. Ligand binding to activated integrin alphaIIb-beta3 triggers outside-in signaling, leading to platelet aggregation, stabilization of platelet plug, and clot retraction. Upon atherosclerotic plaque rupture also causes platelet plug formation, which underlies a number of cardiovascular diseases such as myocardial infraction and stroke. A number of anti-platelet drugs such as aspirin, clopidogrel, prasugrel, vorapaxar, and eptifibatide are currently available to prevent the thrombotic complications. However, these anti-platelet agents have several limitations including inherent variability in individual responses, developing resistance, and serious bleeding side effects. For these reasons they are not suitable for long-term protection. Based on the experiences with current anti-platelet drugs, it appears that the most useful therapeutic approach is to intersect the secondary responses such as integrin outside-in signaling or recruitment of platelets by TxA2 and secreted ADP. Compounds, which can largely preserve the primary hemostatic function of platelets but inhibit secondary response will be most desired therapeutic agents for treatment of cardiovascular disease. CIB1 is a calcium integrin binding protein, which specifically interact with the alphaIIb subunit of integrin alphaIIb-beta3. Binding of CIB1 to alphaIIb regulates the outside-in signaling in platelets, which is needed for thrombus stabilization and thrombus growth. […] Therefore, we propose that discovery of a small molecule that can prevent the association of CIB1 and alphaIIb-beta3 will be a potential anti-platelet agent that can block the thrombus formation without undue effect on hemostasis. Reference: [1] Naik MU, Nigam A, Manrai P, et al. CIB1 deficiency results in impaired thrombosis: the potential role of CIB1 in outside-in signaling through integrin alpha IIb beta 3. J Thromb Haemost.
PROTOCOL TABLES SEQUENCE No. (1, 2, 3, etc.); […] (e.g., Cells, Incubation, Reagent, etc.); VALUE and DESCRIPTION. 1; Reagent; 3 uL; Protein or buffer (4/3x) 2; Compound; 46 nL; Control inhibitor / compound library 3; Time; 15 min; Room temperature incubation 4; Reagent; 1 uL; Fluorescent labeled peptide (4x) 5; Time; 1000 rpm; Centrifuge 6; Time; 15 min; Room temperature incubation 7; Detection; Ex 480/ Em 540; ViewLux Fluorescence Read NOTES (numbers refer to sequence above) 1; Protein Mixture: C1B1-GST (final concentrations of 1 uM). […] 3; Room temperature incubation. 4; Fluorescent Labeled Peptide: FITC-aIIb (final concentration of 100 nM). Sequence of alphaIIb peptide: Acetyl-[…]-FITC (purity is 95.83%). 5; Centrifuge 1000 rpm (164 g) for 15 seconds. 6; Room temperature incubation. 7; ViewLux Fluorescent Polization Read: excitation = 480(20) / emission = 540(25) S and P; FITC Dichroic mirror.

Sequence of Calcium and integrin-binding protein 1 (Homo sapiens) (Q99828 whole entry, looked up): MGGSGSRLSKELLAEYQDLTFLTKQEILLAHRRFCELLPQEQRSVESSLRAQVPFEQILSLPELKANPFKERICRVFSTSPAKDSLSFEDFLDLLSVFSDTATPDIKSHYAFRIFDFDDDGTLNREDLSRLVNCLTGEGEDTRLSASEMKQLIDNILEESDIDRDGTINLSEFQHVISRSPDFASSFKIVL

Row | SMILES | outcome
1 | OCCn1cc(-c2cnc3nnn(Cc4ccc5ncccc5c4)c3n2)cn1 | inactive
2 | Cc1cc(C=c2sc3nc4ccccc4n3c2=O)c(C)n1-c1ccccc1 | inactive
3 | COc1ccc(CC2=NN3C([C@@H](CCc4ccccc4)[C@@H](C)O)=NC(C)C3C(=O)N2)cc1OC (stereo not given in full) | inactive
4 | Cc1c(CN2CCN(C(=O)C(C)C)CC2)sc2c(N3CCOCC3)nc(-c3cnc(N)nc3)nc12 | inactive
5 | Cc1cnc(Nc2ccc(OCCN3CCCC3)cc2)nc1Nc1cccc(S(=O)(=O)NC(C)(C)C)c1 | inactive
6 | COc1cc2nccc(Oc3ccc(NC(=O)NC4CC4)c(Cl)c3)c2cc1C(N)=O | inactive
7 | CCOc1ccn(-c2ccc(F)cc2)c(=O)c1C(=O)Nc1ccc(Oc2ccnc(N)c2Cl)c(F)c1 | inactive
8 | CC1(C)Cc2c(-c3ccccc3)c(-c3ccc(Cl)cc3)c(CC(=O)O)n2C1 | inactive
9 | N#Cc1ccc(C(c2ccc(C#N)cc2)n2cncn2)cc1 | inactive
10 | Nc1nc2[nH]cc(CCc3ccc(C(=O)N[C@@H](CCC(=O)O)C(=O)O)cc3)c2c(=O)[nH]1 | inactive
11 | Cc1cccc(-c2[nH]c(C(C)(C)C)nc2-c2ccc3nccnc3c2)n1 | inactive
12 | CCC(=O)N[C@H]1CC[C@H](C(=O)N(C)c2ccc(-c3nc4ccccc4o3)cc2)C1 | inactive
13 | Cc1[nH]c(=O)c(C#N)cc1-c1ccncc1 | inactive
14 | COc1ccc(-c2oc3cc(OC)ccc3c2C(=O)c2ccc(C#N)cc2)cc1 | inactive
15 | N[C@@H]1CONC1=O | inactive
16 | NC(=O)c1cnccn1 | inactive
17 | NC(=O)c1ccc(-c2nc(-c3ccc4c(c3)OCCO4)c(-c3ccccn3)[nH]2)cc1 | inactive
18 | c1ccc([C@H]2CN3CCSC3=N2)cc1 | inactive
19 | NC(N)=NC(=O)c1nc(Cl)c(N)nc1N | inactive
20 | Nc1nccc(-c2ccc3noc(-c4ccc(Cl)cc4)c3c2)n1 | inactive

Row | SMILES | outcome
21 | CCn1c(-c2nonc2N)nc2cnc(Oc3cccc(NC(=O)c4ccc(OCCN5CCOCC5)cc4)c3)cc21 | inactive
22 | COc1ccc(CCN2CCN(CCCc3ccccc3)CC2)cc1OC | inactive
23 | CCOC(=O)C1=C[C@]2(CC)CCCN3CCc4c(n1c1ccccc41)[C@@H]32 | inactive
24 | NCCCC(N)(C(=O)O)C(F)F (stereo not given) | inactive
25 | Nc1ncnc2nc(-c3ccc(N4CCOCC4)nc3)cc(-c3cccc(Br)c3)c12 | inactive
26 | CNC(=O)c1ccc(C)c(-n2c(C)cc(OCc3ccc(F)cc3F)c(Br)c2=O)c1 | inactive
27 | O=C(Nc1ccc(F)c(C(F)(F)F)c1)Nc1nnc(-c2ccncc2)s1 | inactive
28 | Cc1cccc(-c2nn(C(=S)Nc3ccccc3)cc2-c2ccnc3ccccc23)n1 | inactive
29 | O=S(=O)(N=Cc1c(O)ccc2ccccc12)c1cccs1 | inactive
30 | C[C@H](NC(=O)Cc1cc(F)cc(F)c1)C(=O)N[C@@H]1C(=O)N(C)c2ccccc2-c2ccccc21 | inactive
31 | Cc1n[nH]c(C)c1Cc1sc2c(c1C(=O)N1C[C@H](O)CO1)c(=O)n(C)c(=O)n2CC(C)C | inactive
32 | O=c1[nH]c(-c2ccc(C(F)(F)F)cc2)nc2c1CSCC2 | inactive
33 | CS(=O)(=O)Oc1ccc2c(NC(N)=O)c(C(=O)c3ccc(Cl)cc3Cl)oc2c1 | inactive
34 | CN(C)c1ccc(C2Nc3ccc4ccccc4c3C3=C2C(=O)CC(C)(C)C3)cc1Br (stereo not given) | inactive
35 | O=C(c1cc(Cc2n[nH]c(=O)c3ccccc23)ccc1F)N1CCN(C(=O)C2CC2)CC1 | inactive
36 | O=C1CCCC2=C1C(c1[nH]ncc1Cl)N=C(Nc1nc3ccccc3o1)N2 (stereo not given) | inactive
37 | Cc1cc(Nc2nc(N[C@@H](C)c3ncc(F)cn3)ncc2Cl)n[nH]1 | inactive
38 | O=c1ncn2nc(Sc3ccc(F)cc3F)ccc2c1-c1c(Cl)cccc1Cl | inactive
39 | CCN(CC)CCCC(C)Nc1nc(C)cc(Nc2ccc3nc(C)cc(N)c3c2)n1 (stereo not given) | inactive
40 | CC(C)(Sc1ccc(CCN(CCCCC2CCCCC2)C(=O)NC2CCCCC2)cc1)C(=O)O | inactive
